High-throughput results (PubChem BioAssay)
RORg inh: blocks mouse ROR gamma transcriptional activity; P51450; Drosophila S2 Gal4-RORgamma UAS-luciferase reporter, 20 h; Potency, µM (doses to about 53.6 µM), for the others: top-dose activity change, negative = inhibition, actives largely listed as inhibitors; 310,000 tested, 5.4% active; AID 2551; note: nearly all actives have a fitted effect of over 60% in size
Target sequence (P51450 whole entry, looked up, the tested form may be a part): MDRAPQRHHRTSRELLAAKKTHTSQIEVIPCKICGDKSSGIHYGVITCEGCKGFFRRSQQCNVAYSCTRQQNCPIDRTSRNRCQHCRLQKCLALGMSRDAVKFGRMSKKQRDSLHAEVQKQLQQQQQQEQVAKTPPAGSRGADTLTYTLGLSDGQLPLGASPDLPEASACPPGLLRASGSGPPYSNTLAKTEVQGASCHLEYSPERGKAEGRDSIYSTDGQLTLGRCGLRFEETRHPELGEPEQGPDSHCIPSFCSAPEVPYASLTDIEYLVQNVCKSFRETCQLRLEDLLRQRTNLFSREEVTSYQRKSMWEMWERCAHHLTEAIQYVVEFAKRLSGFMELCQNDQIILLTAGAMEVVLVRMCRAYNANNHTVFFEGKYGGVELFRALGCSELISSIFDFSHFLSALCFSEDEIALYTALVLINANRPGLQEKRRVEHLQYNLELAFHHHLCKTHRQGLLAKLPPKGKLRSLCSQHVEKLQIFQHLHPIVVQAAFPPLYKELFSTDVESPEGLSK
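A Gal4/UAS one-hybrid system in insect cells: metallothionein-promoter Gal4–ROR gamma fusion plus Photinus luciferase reporter. Copper sulfate 700 uM final, 20 hr ambient incubation, luminescent detection after 10 min with reagent.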
DT40 TDP1 CPT: growth inhibition of DT40 Tdp1-/-;hTDP1 cells with camptothecin (screen for TDP1 inhibitors); Potency, µM (titrated, usually from 46.2 µM), inactives show at the highest dose activity change, negative = growth inhibition, hits mostly inhibitors; AID 686979; 420,000 tested, 12% active; chicken DT40 Tdp1-/-;hTDP1 cells + 20 nM CPT, ATP luminescence, 48 h; note: nearly all actives have a fitted effect of over 55% in size
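Chicken DT40 Tdp1-/- cells complemented with human TDP1, 400 cells/well, exposed to compounds plus 20 nM camptothecin for at least 48 h at 37 C; viability read as ATP content by CellTiter-Glo luminescence.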
Gal4-VP16 FLuc: Gal4-VP16 reporter inhibition counter-screen; Drosophila S2 Gal4-VP16 UAS-luciferase, luminescence, 20 h; Potency, µM (titrated, usually from 53.6 µM), inactives show at the top dose activity, negative = inhibition, hits mostly inhibitors; 310,000 tested, 3.5% active;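 note: Gal4-VP16 expression switched on by copper sulfate through the metallothionein promoter; nearly all actives have a fitted effect of over 50% in size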
TDP1 cell noCPT: qHTS for Inhibitors of human tyrosyl-DNA phosphodiesterase 1 (TDP1): qHTS in cells in absence of CPT. DT40 Tdp1-/- hTDP1 cells, no CPT, ATP luminescence, 48 h. AID 686978, 2013. 420,000 tested, 15% active. Potency, µM (highest dose often 46.2 µM), for the others: at the highest dose activity change, negative = growth inhibition, actives largely listed as inhibitors; note: nearly all actives have a fitted effect of over 55% in size
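Seeded 400 DT40-hTDP1 cells/well (vehicle DMSO, no 20 nM CPT); pinned compounds; ≥48 hr at 37 °C; CellTiter-Glo luminescence as viability measure.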
ALOX12 inh: blocks human arachidonate 12S-lipoxygenase; Potency, µM (doses to about 108 µM), for inactives: at the highest dose activity change, negative = inhibition, most hits filed as inhibitors; purified 12hLO, xylenol orange hydroperoxide absorbance; P18054; 580,000 tested, 1.1% active
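Hydroperoxide product was detected by ferrous iron/xylenol orange as the 573 to 405 nm absorbance ratio. Arachidonic acid at 40 uM (final) was turned over for 30 min at room temperature by 150 nM human 12hLO, pH 7.0 Hepes buffer, after 15 min compound preincubation.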
ELG1 DNA repair: inhibitors of ELG1-dependent DNA repair in HEK293T cells | HEK293T ELG1-luciferase reporter, luminescence, 16 h; DNA damage induced by 5-fluorouridine | Potency, µM (series often up to 46.1 µM), inactives show at the top dose activity change, negative = inhibition, actives largely listed as inhibitors | 330,000 tested, 2.3% active | AID 504467; note: nearly all actives have a fitted effect of over 55% in size
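Luminescence from the luciferase reporter, measured 30 min after ONE-Glo reagent at room temperature, was the read-out. Beforehand, 2,000 cells per well were exposed for 16 hr at 37 °C to 5-fluorouridine together with compound or vehicle.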
* = called active by the depositor; i = inactive; u = inconclusive; x = not tested or not shown; [ ] = dose if it differs, or a comment. This is a sample that favours compounds with a hit; in the whole collection about 15% have one here. Calls come from the whole dose curve; as a rule, active = well fitted curve in the direction sought with a large enough effect; inconclusive = small, poorly fitted or top-dose-only effect, or another doubt; inactive = no such curve, though single readings can be large; an effect the other way counts as inactive or inconclusive. % is set by controls: 0 for no effect and ±100 for the full control effect; potency is the fitted concentration of half-maximal effect.

SMILES	RORg inh	DT40 TDP1 CPT	Gal4-VP16 FLuc	TDP1 cell noCPT	ALOX12 inh	ELG1 DNA repair
COCCn1nnnc1C(c1ccccn1)N1CCN(c2cc(Cl)ccc2C)CC1 (centres undefined)	-27%	u	3%	u	0%[57.4 µM]	-10%
Cc1ccc(Cl)cc1-n1nnc(-c2nsc(NC(=O)c3ccccc3Cl)n2)c1C	x	u	x	u	-2%	x
CCc1nc2c(OCCOc3ccc(F)cc3)cccn2c1N(C)C(=O)C(C)C	x	u	x	16µM*	0%	x
COCCNC(=S)NCc1cccc(CNC(=S)NCCOC)c1	x	x	x	x	-17%	x
CC(O)(c1cccc(F)c1)c1nc(-c2cccc3cccnc23)cs1 (centres undefined)	x	u	x	26µM*	-6%	x
O=C(Nc1nc(-c2ccccn2)cs1)C1CC(=O)N(c2ccccc2F)C1 (centres undefined)	x	x	x	x	6%	x
O=C(O)C(c1c[nH]c2ccccc12)N1CCN(c2ccc(F)cc2)CC1 (centres undefined)	x	x	x	x	-21%	x
CCn1cc(C(=O)N2CCN(c3ccc(OC)cc3)CC2)c2cc(OC)c(OC)cc2c1=O	9%	10%	-13%	-12%	-2%	-12%
CCOc1ccc(NC(=O)c2sc(-n3nc(C)c(Cc4ccc(Cl)cc4)c3C)nc2C)cc1	x	5%	x	-21%	-6%	x
O=C(Cc1ccccc1)Nc1ccccc1Sc1ccccc1	-5%	-6%	-6%	1%	-2%	11%
COc1ccc(Cl)cc1-n1nc(C2CC2)nc1C(C)Cn1cncn1 (centres undefined)	x	x	x	x	-18%	x
Cc1[nH]c(-c2ccc(F)cc2)cc1C(=O)N1CCN(c2cccc(Cl)c2)CC1	16%	-8%	-4%	16µM*	-11%	4%
CC(O)(c1cccc(F)c1)c1nc(-c2ccccc2)cs1 (centres undefined)	x	21µM*	x	18µM*	10µM*	x
CC(Nc1ccc(-c2nc(CCCc3ccccc3)no2)cn1)c1cnn(C)c1 (centres undefined)	x	x	x	x	4%	x
COc1cccc(NC(=O)CSc2nc3ccccc3c(=O)n2CCCC(=O)NCCCN2CCOCC2)c1	-1%	1%	-4%[10 µM]	3%	-19%	-8%
Cc1nnc(SC(C)C(=O)Nc2ccc(Cl)cn2)n1Cc1ccccc1 (centres undefined)	9%	-26%	-1%	u	-15%	-19%
COc1ccccc1C(=O)NC(=S)Nc1cc(C(=O)O)ccc1C	-14%	5%	21%	-16%	u	-2%
CCCOc1ccc(N2C(=O)CC(N3CCN(c4ccc([N+](=O)[O-])cc4)CC3)C2=O)cc1 (centres undefined)	u	-2%	u	-46%	-51%	2.1µM*
N#C/C(=C\c1ccc(-c2ccc(C(=O)O)cc2)o1)C(=O)NCC1CCCO1 (centres undefined)	15%	0%	17%	-27%	x	u
CC(=O)c1ccc(N2CCN(C(=O)C3CCCN(S(=O)(=O)c4ccc(Br)s4)C3)CC2)cc1 (centres undefined)	x	15µM*	x	9.2µM*	-14%	x
CCOC(=O)c1c(S(=O)(=O)N2CCN(c3cc(Cl)ccc3C)CC2)c(C)n(C)c1C	x	u	x	21µM*	-9%	x
COc1cc(/C=N\NC(C)=O)ccc1OC/C=C/c1ccccc1	u	-12%	0.45µM*	-10%	i	16µM*
COc1cccc(C(O)c2nc(-c3cc4ccccc4o3)cs2)c1 (centres undefined)	x	u	x	u	-6%	x
COCCNC(=S)N=Nc1c(O)[nH]c2c(C)cc(C)cc12	2.2µM*	20%	7.9µM*	-2%	-11%	5%
Cc1cccc(N2CCN(C(=O)c3cnn(-c4ccccc4Cl)c3C3CCN(C(=O)OC(C)(C)C)CC3)CC2C)c1 (centres undefined)	x	u	x	13µM*	-5%	x
SMILES	RORg inh	DT40 TDP1 CPT	Gal4-VP16 FLuc	TDP1 cell noCPT	ALOX12 inh	ELG1 DNA repair
Cc1ccc(-n2c(-c3ccccc3)n[nH]c2=S)c(C)c1	5µM*	u	4.5µM*	3%	u	2%
O=C1CC(c2ccccc2)c2c(n3c(nc4ccccc43)[nH]c2=O)N1 (centres undefined)	x	x	x	x	-1%	x
COc1cc(Cn2c(=O)sc3ccccc32)ccc1OC(C)C	x	u	x	21µM*	5%	x
CCCCNC(=O)c1nc(C2CCN(S(=O)(=O)c3c(F)cccc3F)CC2)oc1-c1cccc(C(F)(F)F)c1	x	7%	x	-10%	14%	x
CC(C)CC(=O)N/C(N)=N/c1nc2ccccc2o1	10µM*	u	-3%	29µM*	244%	u
CCOC(=O)c1c(-c2ccc(OC)cc2)csc1/N=C/N(C)C	7%	-18%	0%	26µM*	16%	-9%
O=C(NC(c1ccccc1)c1ccsc1)C1CCN(Cc2ccc(Oc3ccccc3)cc2)CC1 (centres undefined)	x	u	x	18µM*	u	x
O=c1[nH]nc(-c2cc(-c3ccccc3)nc3ccccc23)o1	x	-6%	x	u	2%	x
COc1ccc(CCNc2ncnc3c2cnn3-c2cccc(Cl)c2)cc1	x	u	x	26µM*	40µM*	x
CC(=O)N(c1ccccc1C)S(=O)(=O)c1ccc(Cl)cc1	-18%	u	-9%	-15%	-3%	-19%
COc1cc(C(=O)NCC(=O)N2CCN(S(=O)(=O)c3cc(C)ccc3C)CC2)cc(OC)c1OC	23%	5.8µM*	8%	3.7µM*	1%	-19%
COc1ccccc1-c1nn2c(-c3ccco3)nnc2s1	-11%	u	-2%	18µM*	-4%	u
COc1ccc(NC(=O)c2ccc3c(c2)N(C)C2CCCCN2C3=O)c(OC)c1 (centres undefined)	x	x	x	x	21%	x
O=C(CCC1CCCCC1)NCCCNC(=O)CCC1CCCCC1	x	x	x	x	-35%	x
CCCCc1n[nH]c(=S)n1Cc1ccccc1	4µM*	-2%	16µM*	-24%	u	2%
O=C(Nc1ccc(S(=O)(=O)N2CCOCC2)cc1)c1cc(-c2ccccc2O)n[nH]1	-2%	-19%	-5%	1%	1%	0%
C=CCn1c(-c2c[nH]c3ccccc23)n[nH]c1=S	3%[10 µM]	-1%	u	-4%	u	u
O=C(NC12CC3CC(CC(C3)C1)C2)c1ccc([N+](=O)[O-])o1	u	23µM*	u	23µM*	0%	-15%
O=C(Oc1ccc(N(Cc2cccs2)C2=NS(=O)(=O)c3ccccc32)cc1)c1ccccc1Cl	6%	6.5µM*	2%	5.8µM*	18%	-27%
